The compounds below were run on wheat germ agglutinin (Triticum aestivum), Alexa647-labelled (assay: Alexa647-WGA lectin binding to printed small molecules – biochemical, small-molecule microarray, 635/667 nm fluorescence, artefact control for SMM control-protein annotation, profiling panel (AID 1140;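 note: score merges 667 nm feature emission with signal to noise over triplicate slides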)). Conditions: WGA-A647 binding, 635 nm fluorescence, higher = more signal.
`COCCOC(=O)N1C(=O)[C@@]2(c3ccccc31)[C@H](c1ccc(O)cc1)N1[C@H](c3ccccc3)[C@H](c3ccccc3)OC(=O)[C@H]1[C@@H]2C(=O)Nc1nc2ccccc2s1` was tested, and the composite z-score was 1.14.
Compound `NC(=O)NCC#Cc1ccc2c(c1)[C@]1(C(=O)N2)[C@H](C(=O)Nc2nc3ccccc3s2)[C@H]2C(=O)O[C@H](c3ccccc3)[C@H](c3ccccc3)N2[C@@H]1c1ccccc1OCCO` has a composite z-score of 1.1.
`COCCOC(=O)N1C(=O)[C@@]2(c3ccccc31)[C@H](c1ccccc1OCCO)N1[C@H](c3ccccc3)[C@H](c3ccccc3)OC(=O)[C@H]1[C@@H]2C(=O)N1CCN(c2ncccn2)CC1` was tested, and the composite z-score was 1.1.
`COC(=O)[C@@]1(Cc2ccc(F)cc2)[C@H]2c3cc(C(=O)N4CCCC4)n(CCCNc4ncc(C(F)(F)F)cc4Cl)c3C[C@H]2CN1C(=O)c1ccccc1` showed a composite z-score of 1.03.
For `CC(C)C[C@@H]1NC(=O)[C@@H]2C[C@H](C(=O)NCc3ccc(F)cc3)[C@H](c3cccc(OCCO)c3)N2C1=O`, the composite z-score was -0.129.
For `C=CCC(OC(C)=O)[C@@H]1[C@@H](N(Cc2cc3ccccc3o2)C(=O)c2cccc3ccccc23)c2cc(OCCCO)ccc2N1C(=O)c1ccc(-c2ccccc2)cc1` (some centres undefined), the composite z-score was 0.297.
`C#C[C@H](O[Si](C#Cc1ccc(Oc2ccccc2)cc1)(C(C)C)C(C)C)c1ccccc1` gave a composite z-score of 0.0936.
`O=C1N[C@@H](Cc2ccccc2)C(=O)N2[C@@H]1C[C@@H](C(=O)O)[C@H]2c1cccc(OCCO)c1` showed a composite z-score of 0.552.
In the case of `COCCCNC(=O)[C@@]1(C)c2ccccc2C(=O)N(C(C)C)[C@H]1c1ccc(CO)cc1`, the composite z-score is reported as 0.342.

From PubChem BioAssay
